# Experimental data reported in PubChem BioAssay AID463212 (Sanford-Burnham Center for Chemical Genomics, 2010).
# The whole screen tested about 330,000 compounds, of which about 4,400 (1.3%) were called active. The sample holds actives, similar compounds and a random draw of the others, so the mix is not that of the screen. Unmarked numbers belong to inactive results.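 How the source made its calls: active means growth inhibition of the mutant yeast at or above 50%; inactive means the rest.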
# Assay: growth inhibition of tim23-1 ts yeast – luminescence, uHTS, primary screen (AID 463212);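 further: temperature-sensitive mutant grown at 25 °C; plate controls were DMSO-treated mutant yeast for no effect and medium wells lacking yeast for full effect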
# Conditions: S. cerevisiae tim23-1 growth, BacTiter-Glo luminescence, 24 h; at 20 µM; hits give high values
row,SMILES,inhibition
1,C(=N/N1CCN(c2ccccc2)CC1)/c1cccs1,15.3%
2,S=C(NNC(=S)NC1CC2C=CC1C2)NC1CC2C=CC1C2 (stereo unspecified),6.32%
3,Cc1ccc(C(C[N+](=O)[O-])c2c(C)cc3ccccn23)cc1 (stereo unspecified),48.5%
4,CCOC(=O)c1c(NC(=O)CCl)sc(C(=O)N(CC)CC)c1C,5.96%
5,CCOC(=O)C1=C(C)N=c2s/c(=C\C(=O)OC)c(=O)n2C1c1ccc(OC)cc1 (stereo unspecified),52.3% (active)
6,CCCn1nc(C(=O)NNC(=O)CCOc2ccccc2OCC)c2ccccc2c1=O,-4.04%
7,O=C(O)c1ccc(N/N=C/c2cn(-c3ccccc3)nc2-c2cccs2)cc1,40.4%
8,O=C(N/N=C/C=C/c1ccco1)c1cccs1,59.4% (active)
9,O=C(CNc1cccc(S(=O)(=O)N2CCCCC2)c1)Nc1ccccc1F,14.8%
10,CC[C@]12c3[nH]c4ccc(OC)cc4c3CCN1C(=O)C(CC(=O)NCCN1CCOCC1)C[C@@H]2C(=O)N1CCN(C(=O)C2CC2)CC1 (stereo partly specified),26.2%
11,C#CCNC(=O)[C@H](Cc1ccc(C(=O)c2ccccc2)cc1)NC(=O)OC(C)(C)C,5.1%
12,Cc1nn(-c2ccccc2)c(Cl)c1/C=C/C(=O)c1ccc(O)cc1,50.6% (active)
13,Cc1cc(C)nc(SCC(=O)N(C)C)n1,3.33%
14,CC(C)(C)c1ccc(CN2C(=O)c3ccccc3S2(=O)=O)cc1,22.3%
15,Cc1cccc(OP(=O)(Nc2c(C)n(C)n(-c3ccccc3)c2=O)Oc2cccc(C)c2)c1,20.4%
16,COC(=O)CSC1=C(C#N)C(c2ccccc2OC)C(C(=O)OC)C(=O)N1 (stereo unspecified),12.9%
17,CCOC(=O)c1cc2cc(-c3c(C(=O)OCC)oc4cc(O)cc(O)c4c3=O)ccc2o1,14.3%
18,CN(C)S(=O)(=O)N1CCN(c2ccc([N+](=O)[O-])cc2)CC1,9.07%
19,COC(=O)c1c(NC(=O)COc2ccc(Cl)cc2Cl)sc2c1CC(C)(C)NC2(C)C,60.1% (active)
20,CC(=O)c1ccc(NC(=O)c2ccc(-n3cncn3)c([N+](=O)[O-])c2)cc1,-6.94%
21,COC(=O)c1ccc2ccccc2c1OC1OC(CO)C(O)C(O)C1NC(C)=O (stereo unspecified),2.47%

row,SMILES,inhibition
1,CCOc1ccc(C(CC(=O)O)NC(=O)Cc2ccccc2)cc1OC (stereo unspecified),-3.51%
2,CCCCC(NC(=O)c1cccc(Br)c1)C(=O)O (stereo unspecified),4.77%
3,COc1cccc(CN2CCN(Cc3ccc4cccc(F)c4n3)CC2CCO)c1 (stereo unspecified),6.61%
4,CCC1=NN(C(=O)Cc2ccc([N+](=O)[O-])cc2)C(O)(c2ccc(Br)cc2)C1 (stereo unspecified),50% (active)
5,O=S(=O)(Nc1nccs1)c1ccc2c(c1)OCCO2,12.7%
6,Cc1nn(C)c(C)c1CN(C(=O)CCc1nnc(Cc2c[nH]c3ccccc23)o1)C(C)C,20.5%
7,CCn1c(=O)c(C(=O)NCc2ccc3c(c2)OCO3)c(O)c2ccccc21,28.6%
8,COc1ccc(CS(=O)/C(Cl)=C(/Cl)C(=O)Nc2ccc(OC)nc2)cc1 (stereo unspecified),85.7% (active)
9,Cc1c(Cl)cccc1NC(=O)CSc1ccc(-c2cccnc2)nn1,2.22%
10,Cc1cccc(OCC(=O)Nc2ccc(NC(=O)c3ccco3)c(C)c2)c1,22%
11,COc1ccc(N2CCN(C(=O)/C(C#N)=C/c3ccccc3)CC2)cc1,40.6%
12,O=C(C[C@H]1C(=O)N(c2ccc(F)c(F)c2)C[C@@H]1Cc1ccccc1)Nc1ccccc1,13.5%
13,Cc1ccsc1C(=O)NNC(=O)COc1ccc(Br)cc1,-6.92%
14,CC(=O)N1N=C(c2ccncc2)OC1(Cc1ccccc1)Cc1ccccc1,52.9% (active)
15,Cc1ccc(S(=O)(=O)NCC(C)NS(C)(=O)=O)cc1 (stereo unspecified),-7.63%
16,CCN(CC(=O)Nc1ccc(OC)cc1)C(=O)c1ccc(=O)n(Cc2ccccc2)n1,7.12%
17,COc1ccccc1NS(=O)(=O)c1ccc(C)c(C(=O)NNC(=O)c2csc(N3CCOCC3)n2)c1,-7.58%
18,O=C(CSc1ncn[nH]1)NCc1ccc2c(c1)OCO2,-3.54%
19,CC(=O)COc1ccc2c(-c3ccccc3)cc(=O)oc2c1,-1.93%
20,COc1ccc(CC2c3cc(OC)c(OC)cc3CC[N+]2(C)CCC(=O)OCCCCCOC(=O)CC[N+]2(C)CCc3cc(OC)c(OC)cc3C2Cc2ccc(OC)c(OC)c2)cc1OC (stereo unspecified),3.67%
21,CCOC(=O)c1cc2c(=O)n3ccccc3nc2n(CC(C)C)c1=NC(=O)c1c(-c2c(F)cccc2Cl)noc1C,28.6%

row,SMILES,inhibition
1,COc1ccc(C(=O)C(C)OC(=O)c2cccc(S(=O)(=O)Nc3c(C)n(C)n(-c4ccccc4)c3=O)c2)cc1 (stereo unspecified),15.2%
2,COc1cccc(C2Nc3cccc4cccc(c34)N2)c1,57.5% (active)
3,CC1=C(C(=O)OCC2CCCCC2)C(c2ccc(F)cc2)NC(=O)N1 (stereo unspecified),23.5%
4,O=C(/C=C/c1ccccc1)c1ccccc1O,55.8% (active)
5,c1ccc(-c2nnc3n2NC(c2ccc4c(c2)OCO4)S3)cc1 (stereo unspecified),57.2% (active)
6,CCC(=O)N1CCC(C(N)=O)(N2CCCCC2)CC1,-3.89%
7,COc1cc(OC)c2c(-c3cccc(-c4cccc(N)c4)c3)cc(=O)oc2c1,35.7%
8,Cc1cccc(NC(=S)NC23CN4CN(CN(C4)C2)C3)c1,1.34%
9,O=C(N/N=C/c1cc2c(cc1Br)OCO2)C1COc2ccccc2O1 (stereo unspecified),22.2%
10,CC1CCN(Cc2nc3c(c(=O)n(C)c(=O)n3C)n2CCc2ccccc2)CC1,5.06%
11,Cc1ccccc1N1CC(C(=O)Nc2ccc3c(c2)OCO3)CC1=O (stereo unspecified),2.96%
12,CC(=O)Nc1ccc(S(=O)(=O)NC2(C(F)(F)F)C(=O)Nc3c2c(=O)[nH]c(=O)n3Cc2ccccc2)cc1 (stereo unspecified),3.06%
13,CCc1ccc(NC(=O)CS(=O)CC(=O)N2CCN(c3ccccc3F)CC2)cc1 (stereo unspecified),-23.1%
14,COc1cc(N2C(=O)CSC2=S)cc(OC)c1OC,23.9%
15,COCCNC(=O)/C(C#N)=C/c1cccc(OCc2ccccc2)c1,68.2% (active)
16,CC(C)N(C(=O)[C@H]1C[C@H](CC(=O)NC(C)(C)C)C(=O)N2CCc3c([nH]c4ccc(Cl)cc34)[C@]12C)C(C)C,43.7%
17,O=C(COC(=O)CNC(=O)C1CCCCC1)Nc1cccc(F)c1,17.5%
18,CC(=O)Oc1ccc2c(c1)C(=O)c1ccccc1C2=O,50.2% (active)
19,COCCNc1ccc(-c2n[nH]c(=O)c3ccccc23)cc1[N+](=O)[O-],1.96%
